Where “and” joins values, the source holds several entries; their conditions need not be identical. Equal entries are not always repeated. Structures can show the parent of a compound that is named as a salt.
Experiments:
Assay in all cases: cell viability relative to vehicle control; higher = less cytotoxic
Settings in all cases: 10 µM
K562 = tested on: K562
Procedure, shortened: (§1)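 Four leukaemia lines, as CRISPR-edited mutant clones and isogenic wild-type clones, were tested against Selleck bioactive, kinase and epigenetic probe libraries after removal of identity-inconsistent compounds. Cells were exposed to a single 10 µM dose for 48 h, and CellTiter-Glo luminescence was then read. Viability was calculated relative to the on-plate vehicle control.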

MARIMO = tested on: MARIMO
Procedure, shortened: as §1

MOLM14 = tested on: MOLM14
Procedure, shortened: as §1

OCI-AML2 = tested on: OCI-AML2
Procedure, shortened: as §1

Structure (SMILES)	cell viability (K562; SRSF2 genotype: SRSF2 P95H/wt)	cell viability (K562; SRSF2 genotype: SRSF2 wt/wt) [%]	cell viability (MARIMO; SRSF2 genotype: SRSF2 P95H/wt) [%]	cell viability (MARIMO; SRSF2 genotype: SRSF2 wt/wt) [%]	cell viability (MOLM14; SRSF2 genotype: SRSF2 P95H/wt) [%]	cell viability (MOLM14; SRSF2 genotype: SRSF2 wt/wt) [%]	cell viability (OCI-AML2; SRSF2 genotype: P95H/wt) [%]	cell viability (OCI-AML2; SRSF2 genotype: wt/wt) [%]
CN1[C@@H]2CC[C@H]1C[C@@H](OC(=O)C(CO)c1ccccc1)C2 (stereo partly drawn) [Atropine sulfate]	105% and 99.4%	100	105	112	110	107	94	97.8
NCC(CC(=O)O)c1ccccc1 (stereo not drawn) [Phenibut]	105% and 102%	102	102	109	108	104	96.7	116
C[C@]12CC[C@H](O)CC1=CC[C@@H]1[C@@H]2CC[C@]2(C)C(=O)CC[C@@H]12 [Dehydroepiandrosterone (DHEA)]	89.1% and 108%	102	98.1	101	108	103	110	93.2
COc1ccc(C(=O)N2CCCC2=O)cc1 [Aniracetam]	105% and 106%	110	107	109	110	109	118	106
CN1CC=C(c2ccccc2)CC1 [MPTP hydrochloride]	100% and 99.7%	102	107	111	103	105	92.5	108
CC(=O)Nc1ccc(OC[C@](C)(O)C(=O)Nc2ccc([N+](=O)[O-])c(C(F)(F)F)c2)cc1 [Andarine (GTX-007)]	103% and 99%	107	98.4	105	106	105	97.1	95.8
CC(=O)O[C@H]1C[C@@H]2CC[C@@H]3[C@H](CC[C@@]4(C)[C@H]3C[C@H]([N+]3(C)CCCCC3)[C@@H]4OC(C)=O)[C@@]2(C)C[C@@H]1[N+]1(C)CCCCC1 [Pancuronium dibromide]	101% and 96.7%	91.6	96	99.3	103	102	97.4	101
CC[C@@]1(O)C(=O)OCc2c1cc1n(c2=O)Cc2cc3ccccc3nc2-1 [Camptothecin]	27.3% and 26.7%	21.8	5.71	3.67	3.1	1.35	3.26	3.91
CC(NC(C)(C)C)C(=O)c1cccc(Cl)c1 (stereo not drawn) [Amfebutamone (Bupropion) HCl]	86.7% and 90.3%	95.6	87.9	94.1	95.1	95.6	93.1	90.5
CN1C2CC(O)CC1C1OC12 (stereo not drawn) [Scopine]	100% and 97.1%	95.5	101	103	97	100	93.6	106
O=C(/C=C/c1ccccc1)OC[C@H]1O[C@@H](O[C@@H]2OC=C[C@H]3[C@H](O)[C@@H]4O[C@]4(CO)[C@@H]23)[C@H](O)[C@@H](O)[C@@H]1O [Picroside I]	99.3% and 101%	105	98.8	98.7	101	103	104	100
CCN(CC)C(=O)c1ccc(C2=CC3(CCNCC3)Oc3cccc(O)c32)cc1	93.6% and 101%	92.9	88.9	98.2	97.5	93.4	97.3	89
C=C1C[C@@H]2[C@H](CC[C@]3(C)C(=O)CC[C@@H]23)[C@@]2(C)C=CC(=O)C=C12 [Exemestane]	93.7% and 96.7%	100	82.8	92.6	80.3	94.3	90.2	91.2
O=c1cccc2n1C[C@@H]1CNC[C@H]2C1 [Cytisine]	107% and 100%	92.9	93.3	107	97.7	102	94.3	104
CC(=O)O[C@@]12CO[C@@H]1C[C@H](O)[C@@]1(C)C(=O)[C@H](O)C3=C(C)[C@@H](OC(=O)[C@H](O)[C@@H](NC(=O)c4ccccc4)c4ccccc4)C[C@@](O)([C@@H](OC(=O)c4ccccc4)[C@H]21)C3(C)C [10-deacetyl-paclitaxel]	25.2% and 36.9%	34.3	7.89	4.88	9.1	3.82	10.3	15.4
COc1cc(OC)c(OC)cc1C=O [Asaraldehyde (Asaronaldehyde)]	110% and 107%	106	100	114	110	105	102	105
CN(C)[C@@H]1C(=O)C(C(N)=O)=C(O)[C@@]2(O)C(=O)C3=C(O)c4c(O)cccc4[C@@](C)(O)[C@H]3[C@H](O)[C@@H]12 [Oxytetracycline dihydrate]	98.3% and 102%	101	104	100	97.6	103	103	92.6
CC[C@@H](C(N)=O)N1CCCC1=O [Levetiracetam]	110% and 104%	102	102	109	101	108	106	106

Structure (SMILES)	cell viability (K562; SRSF2 genotype: SRSF2 P95H/wt)	cell viability (K562; SRSF2 genotype: SRSF2 wt/wt) [%]	cell viability (MARIMO; SRSF2 genotype: SRSF2 P95H/wt) [%]	cell viability (MARIMO; SRSF2 genotype: SRSF2 wt/wt) [%]	cell viability (MOLM14; SRSF2 genotype: SRSF2 P95H/wt) [%]	cell viability (MOLM14; SRSF2 genotype: SRSF2 wt/wt) [%]	cell viability (OCI-AML2; SRSF2 genotype: P95H/wt) [%]	cell viability (OCI-AML2; SRSF2 genotype: wt/wt) [%]
CN1CCc2cc3c(cc2C1C1OC(=O)c2c1ccc1c2OCO1)OCO3 (single isomer, unassigned; (+)) [(+)-Bicuculline]	102% and 97.1%	96.5	97.6	106	99.2	99.5	93.9	96.7
CN1C2CC(OC(=O)C(CO)c3ccccc3)CC1C(O)C2 (stereo not drawn) [Raceanisodamine]	107% and 103%	107	99	111	100	107	99.6	104
O=C(O)CCCCCCCCCO [10-Hydroxydecanoic acid]	99.2% and 97.8%	100	97.8	101	97.9	99.3	99.4	92.7
CC(C)=CCCC(C)(O)C1CCC2(C)C1C(O)CC1C3(C)CCC(O)C(C)(C)C3C(OC3OC(CO)C(O)C(O)C3O)CC12C [(20R)-Ginsenoside Rh1]	101% and 98.6%	103	111	98.8	115	107	107	108
CCN(Cc1ccc(Cl)nc1)/C(=C/[N+](=O)[O-])NC [Nitenpyram]	98.8% and 88.3%	99.9	94.5	99	97.7	98.6	95.2	99.8
O=C(O)CNC(=O)c1c(O)c2ccccc2n(Cc2ccccc2)c1=O	95.1% and 95.2%	101	94.3	100	99.8	101	103	96.5
N#CC=C1C=CC(O)C(O)C1OC1OC(CO)C(O)C(O)C1O (stereo not drawn) [Lithospermoside]	89.9% and 83.2%	84.3	86.5	97.5	87.4	91.7	95	116
C/C(=C\c1csc(C)n1)[C@@H]1C[C@@H]2O[C@]2(C)CCC[C@H](C)[C@H](O)[C@@H](C)C(=O)C(C)(C)[C@@H](O)CC(=O)O1 [Patupilone (EPO906, Epothilone B)]	29% and 37%	39.4	7.88	6.51	8.36	2.95	6.03	11.7
COc1cc2c(cc1O)C[C@H]1c3c(cc(O)c(OC)c3-2)CCN1C [Boldine]	99.6% and 100%	99	94.1	88.6	96.5	101	95.3	91
C=C[C@]12CN(C)[C@@H]3[C@H]4CO[C@H](C[C@H]41)[C@]1(C(=O)Nc4ccccc41)[C@@H]32 [Gelsemine]	91.8% and 88.5%	87.9	87.9	97.5	96	90	90.1	90
c1ccc2c(c1)[I+]c1ccccc1-2 [Diphenyleneiodonium chloride (DPI)]	25.4% and 25.3%	25	19.6	25.4	3.2	2.99	11.4	16.4
C=CCCCCCCCCC(=O)O[C@H]1CC[C@H]2[C@@H]3CCC4=CC(=O)C=C[C@]4(C)[C@H]3CC[C@]12C [Boldenone Undecylenate]	100% and 92.8%	95.7	86	89.2	57.4	26.7	38.1	36.7
CC(C)C1=CC(=O)[C@@](C)(C2[C@H](O)C[C@@]3(C)[C@@H]4CC=C5[C@@H](CC[C@@H](OC6OCC(O)C(O)C6OC6OC(C)C(O)C(O)C6O)C5(C)C)[C@]4(C)C(=O)C[C@]23C)O1 (stereo partly drawn) [Picfeltarraenin IA]	95.9% and 96.6%	89.6	92.2	92.5	89.7	93.2	94.3	101
CC1=C[C@]23C(=O)[C@@H](C=C(CO)[C@@H](O)[C@]2(O)[C@H]1O)[C@H]1[C@@H](C[C@H]3C)C1(C)C [Ingenol]	113% and 98.6%	111	109	107	111	108	68.2	79
Cn1c(COP(=O)(NCCBr)NCCBr)cnc1[N+](=O)[O-]	102% and 109%	103	39.3	56	29.1	12.8	29.4	40.1
c1c2c(cc3c1OCO3)-c1cc3ccc4c(c3c[n+]1CC2)OCO4 [Coptisine chloride]	83.7% and 89.7%	84.2	95.4	99.8	96.2	94.3	84.5	91.7
O=C(c1ccccc1O)c1[nH]c(Cl)c(Cl)c1-n1c(C(=O)c2ccccc2O)cc(Cl)c1Cl [Marinopyrrole A (Maritoclax)]	12.6% and 15.9%	14.3	24.9	21.3	13.5	12.8	4.26	11.9
COC1CC(OC2CCC3(C)C(CCC45OC46CCC(C(C)=O)C6(C)C(OC(C)=O)C(OC(=O)c4ccccc4)C35)C2)OC(C)C1OC1OC(C)C(O)C(OC)C1O (stereo not drawn) [Tenacissoside I]	92.5% and 93.1%	93.8	88.2	100	91.9	92.5	95	106

— the supplement of paper PMC10981050
